Experimental data reported in PubChem BioAssay (NCI).
About 83,000 compounds went through this panel and 20% of them were active in at least one assay; those are over-represented in the sample as a whole.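 Testing used 96-well plates and a 48-hour single-concentration exposure. Example: -40 means 40% of the starting cells died.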 The source made the active and inactive calls. Rule for the calls: active = growth percent below 10; inactive = the rest.

Tests used:
Experiment in all cases: NCI-60 one-dose screen, 48 h (100 = growth as untreated, 0 = no growth, -100 = all killed)
Settings in all cases: 10 µM unless noted
[1] = test system: NCI-H23 lung
[2] = test system: NCI-H226 lung
[3] = test system: NCI-H322M lung
[4] = test system: HOP-62 NSCLC
[5] = test system: HOP-92 NSCLC
[6] = test system: NCI-H522 lung
[7] = test system: A549/ATCC NSCLC
[8] = test system: 786-0 renal
[9] = test system: COLO 205 colon

Measured: growth

CCN(CC)CCNc1ccc(N=Nc2cnc3ccccc3c2)c2ccccc12
inactive: [3] 10.8%
active: [1] -92.6% | [2] -73.6% | [4] -84.6% | [5] -82.4% | [6] -87.2% | [7] -97.9% | [8] -87.9% | [9] -82.2%

O=C(COc1ccc(/C=C2\Cc3ccc(Cl)cc3C2=O)cc1)Nc1nccs1
active: [6] -7.85%
inactive: [1] 88.9% | [2] 98.4% | [3] 118% | [4] 101% | [5] 77.5% | [7] 83.7% | [8] 95.8% | [9] 124%

COc1cc2c(cc1OCCCN1Cc3ccc(OCCCCC(=O)N4CCC(CCN5CCCC5)CC4)cc3C1)N=C(N)C21CCCC1
inactive: [1] 84.5% | [2] 106% | [3] 107% | [4] 79.9% | [5] 78.7% | [6] 50.7% | [7] 85% | [8] 85.4% | [9] 42.4%

CCOC(=O)C1=C(C)N=C2Sc3cccc(OC)c3N2[C@H]1c1ccccn1
inactive: [1] 86.9% | [2] 84.9% | [3] 96.4% | [4] 80.6% | [5] 93.3% | [6] 81.2% | [7] 94% | [8] 113% | [9] 103%

N#Cc1ccc(-n2nnc3ccccc32)cc1C#N
inactive: [1] 94% | [2] 96.7% | [3] 111% | [4] 94.6% | [5] 103% | [6] 88.1% | [7] 87.2% | [8] 99.5% | [9] 104%

Cn1cnc(-c2cc3nccc(Oc4ccc(NC(=S)NC(=O)Cc5ccccc5)cc4F)c3s2)c1
inactive: [1] 72.5% | [2] 54.5% | [3] 108% | [4] 78.9% | [5] 50.2% | [6] 41.5% | [7] 53.9% | [8] 98.1% | [9] 89%

Cc1c(NC(=O)OC[C@@H]2COCCN2)cn2ncnc(Nc3ccc4c(cnn4Cc4cccc(F)c4)c3)c12
active: [1] -12.9% | [2] -1.69% | [3] -1.86% | [4] -25% | [5] -12.7% | [6] -30.4% | [7] -9.38% | [8] 0.0698% | [9] -45.4%

Cc1nc(Nc2n[nH]c3c2CN(C(=O)N[C@H](CN(C)C)c2ccccc2)C3(C)C)c2sccc2n1
active: [1] -22.8% | [2] -25.2% | [3] -19.1% | [4] -46.5% | [5] -62.4% | [6] -45% | [7] 0.0643% | [8] -15% | [9] -88.6%

COC(=O)N[C@@H](C)CNc1nccc(-c2cn(C(C)C)nc2-c2cc(Cl)cc(NS(C)(=O)=O)c2F)n1
inactive: [1] 59.2% | [2] 94.9% | [3] 78.7% | [4] 72.7% | [5] 49.7% | [6] 44.2% | [7] 53.4% | [8] 48.6%
active: [9] 4.94%

COc1cc(Nc2c(C#N)cnc3cc(OCCCN4CCN(C)CC4)c(OC)cc23)c(Cl)cc1Cl
inactive: [1] 61.5% | [2] 78.4% | [3] 13.3% | [4] 61.3% | [5] 98% | [6] 14.5% | [7] 36.1% | [8] 67.7%
active: [9] 6.9%

Cc1c(Cn2c(C)nc3c(C(=O)O)cc(N4CCOCC4)cc32)cccc1C(F)(F)F
inactive: [1] 105% | [2] 114% | [3] 98.8% | [4] 79% | [5] 88.3% | [6] 62.9% | [7] 89.7% | [8] 95.8% | [9] 108%

COc1cc(C(=O)NNC(=O)c2ccc(NC(=O)CCl)cc2)cc(OC)c1OC
inactive: [1] 78.9% | [2] 95.5% | [3] 88.5% | [4] 72.7% | [5] 99% | [7] 77% | [8] 95.3% | [9] 106%
active: [6] -34.4%

O=C1/C(=C\c2cccc(OCCCCCOc3ccc(Cl)cc3)c2)N=C2SCCCN12
inactive: [1] 35% | [2] 60.3% | [3] 101% | [4] 71.1% | [5] 48.1% | [6] 32.6% | [7] 45.5% | [8] 72.6% | [9] 60.1%

CCOC(=O)C1=C(C)NC(=O)NC1c1cc(=O)oc2ccc(C)cc12 (stereo not given)
inactive: [1] 96.9% | [2] 93.4% | [3] 98.6% | [4] 105% | [5] 95.6% | [6] 81.5% | [7] 97.6% | [8] 102% | [9] 105%

Cc1cc2c(-c3nc4ccccn4c3N)c(O)c(O)cc2c(O)c1-c1c(C)cc2c(-c3nc4ccccn4c3N)c(O)c(O)cc2c1O
active: [1] 9.67% | [5] -8.82% | [6] -3.16% | [9] -48.5%
inactive: [2] 26% | [3] 29.3% | [4] 11.3% | [7] 16.4% | [8] 32.4%
